Sampled rows, rich in hits. Any-hit rate of the full collection: about 2.2%.
miR-21 reporter: qHTS Assay for Modulators of miRNAs and/orActivators of miR-21. AID 2288, 2010. Potency, µM (doses to about 38.3 µM), without a hit: at the top dose activity change, positive = activation, most hits filed as activators. 340,000 tested, under 10 active. HeLa miR-21 FLuc reporter, luciferase, 48 h;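 further: % of control where 0% means no effect; miR-21 action dims this reporter so a rising signal means less miR-21 action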
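HeLa miR-21-FLuc reporter line, endogenous miR-21; 2000 cells/well in DMEM/10% FBS; compound titration up to ~40uM final, 48 h, 37 degree Celsius; luciferase detection reagent, 15 min lysis, CCD luminescence.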
Nrf2 block: Nrf2 qHTS screen for inhibitors. AID 504444, 2011. A549 ARE-Fluc reporter, luciferase luminescence, 18-24 h. Potency, µM (titrated, usually from 46 µM), for inactives: at the top dose activity change, negative = inhibition, usual class: inhibitors. 360,000 tested, 2.1% active; further: potency means the concentration at half of the fitted maximal effect; on the % scale 0 is the no-effect control and ±100 the full control effect; nearly all actives have a fitted effect of over 60% in size
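Nrf2 activity is the BugLite luminescence, read 15 min after reagent at room temperature, following CellTiter-Fluor cytotoxicity readout (30 min, 37C). Compound titrations were applied for 18-24 h to 5000 A549 ARE_Fluc cells/well in 5% FBS OPTI-MEM.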
A549 tox: Nrf2 qHTS screen for inhibitors: counterscreen for cytotoxicity; A549 ARE-Fluc cells, CellTiter-Fluor viability, 18-24 h; 390,000 tested, 0.16% active; Potency, µM (titrated, usually from 46 µM), without a hit: at the top dose activity change, negative = cytotoxicity, usual class: inhibitors; further: potency means the concentration at half of the fitted maximal effect; on the % scale 0 is the no-effect control and ±100 the full control effect
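A549 ARE_Fluc cells in 5% FBS OPTI-MEM were exposed to compounds in concentration-response for 18-24 h at 37 deg C. Viability was read by CellTiter-Fluor fluorescence (Ex 405/Em 525) after 30 min, before the luciferase read.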
B2AR arrestin: qHTS assay of beta-arrestin-biased ligands of beta2-adrenergic receptor | AID 492947, 2010 | 330,000 tested, 0.02% active | Potency, µM (series often up to 46.1 µM), for inactives: at the top dose activation, most hits filed as activators | Beta-2 adrenergic receptor (Homo sapiens), P07550 | beta-arrestin recruitment to beta2AR, cell-based reporter;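 further: potency means the concentration at half of the fitted maximal effect; 0% = DMSO controls and full agonism = EC100 isoproterenol or metaproterenol; nearly all actives have a fitted effect of over 65% in size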
Target sequence (P07550 whole entry, looked up): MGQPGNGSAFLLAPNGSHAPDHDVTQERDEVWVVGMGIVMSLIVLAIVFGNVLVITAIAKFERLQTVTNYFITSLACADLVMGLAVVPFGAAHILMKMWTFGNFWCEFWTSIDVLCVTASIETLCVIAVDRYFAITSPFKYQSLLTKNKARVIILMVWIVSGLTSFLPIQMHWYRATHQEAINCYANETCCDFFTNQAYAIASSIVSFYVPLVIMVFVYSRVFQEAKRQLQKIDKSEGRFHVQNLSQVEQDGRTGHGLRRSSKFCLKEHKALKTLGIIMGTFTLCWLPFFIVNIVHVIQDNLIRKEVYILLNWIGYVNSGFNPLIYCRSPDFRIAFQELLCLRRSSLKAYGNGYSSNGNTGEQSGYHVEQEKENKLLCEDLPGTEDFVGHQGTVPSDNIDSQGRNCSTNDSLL
Nrf2 activator: qHTS of Nrf2 Activators. 410,000 tested, 0.31% active. AID 624171, 2012. Potency, µM (highest dose often 46.1 µM), for the others: top-dose activation, actives largely listed as activators. AREc32 ARE-luciferase reporter (MCF7-derived line), luminescence, 24 h; further: potency means the concentration at half of the fitted maximal effect; % of control where 0% means no effect; nearly all actives have a fitted effect of over 65% in size
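Quantitative high-throughput format: AREc32 reporter cells, 1000 per well, received compound by pin transfer and were incubated 24 hr at 37 deg C, 5% CO2, before Steady-Glo luminescence detection.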
The depositor's hits bear a star; ? = inconclusive; . = no result shown; [ ] = remark or other dose. The call rests on the fitted dose curve; in most records, active means well fitted curve in the direction sought with a large enough effect; inconclusive means small, poorly fitted or top-dose-only effect, or another doubt; inactive means no such curve, though single readings can be large; an effect the other way counts as inactive or inconclusive.

SMILES	miR-21 reporter	Nrf2 block	A549 tox	B2AR arrestin	Nrf2 activator
Cc1nc2ccccc2n1Cc1ccccc1	2.0%	20.6µM*	1.1%	0.4%	-0.2%
CCOc1ccc(NC(=O)CN(C)C(=O)CCc2ccccc2Cl)cc1OCC	6.1%	3.0%	-0.2%	-0.5%	-0.4%
Cc1nc(C)c(-c2csc(Nc3ccc(N)cc3)n2)s1	-16.8%	20.6µM*	-20.3%	-0.3%	22.2%
CCn1c(SCC(=O)N/N=C/c2ccc(C)o2)nnc1-c1ccc(C(C)(C)C)cc1	9.8%	-18.2%	-1.9%	-2.6%	6.3%
CC(C)N(C(=O)COC(=O)c1ccccc1C(=O)c1ccc(Cl)c([N+](=O)[O-])c1)C(C)C	20.4%	?	-27.8%	0.2%	2.24µM*
O=S(=O)(c1ccc(Cl)c(NC(=S)N/N=C/c2ccc(O)cc2)c1)N1CCOCC1	-0.6%	16.4µM*	-22.5%	0.4%	-2.7%
O=S(=O)(Nc1nc2ccccc2nc1N1CCN(c2ccccc2)CC1)c1ccc(F)cc1	-21.5%	25.9µM*	?	0.5%	-0.8%
COc1ccc(Cl)cc1NC(=S)NC(=O)c1ccco1	.	16.7%	2.2%	-0.9%	10µM*
Cn1c(/C=C/c2ccc(Cl)cc2)nc2ccccc2c1=O	-45.5%	?	0.7%	-0.5%	12.7%
CCCNC(C)C(=O)Nc1ccccc1C (stereo unspecified)	-3.2%	5.3%	-7.4%	3.16µM*	-0.2%
Cc1cccc(-c2nc(CSc3nncn4c3cc3oc(C)cc34)c(C)o2)c1	-3.1%	22.2%	4.9%	.	1.9%
Cc1noc(C)c1-c1ccc2ncnc(NCc3ccccc3F)c2c1	.	20.6µM*	3.3%	.	.
O=C1C(Cl)=C(NCCc2ccccc2)C(=O)c2ccccc21	.	2.3%	-5.0%	.	?
COC(=O)C1=C(C(=O)OC)[C@@H]2N(C)c3ccccc3[C@@]23C[C@@H](C(=O)OC)N(C(=O)C2CCC2)C3=N1	-4.8%	7.2%	-2.1%	-0.7%	-0.3%
COc1cccc(N2CCN(c3c4c(nc5ncnn35)CCC4)CC2)c1	11.8%	13µM*	-7.8%	0.0%	-0.8%
O=C(CCl)N1c2ccccc2SCC1c1ccccc1 (stereo unspecified)	?	25.9µM*	?	-0.2%	-1.3%
COc1ccc(OC)c(NS(=O)(=O)c2ccc(NC(=O)C3COc4ccccc4O3)cc2)c1 (stereo unspecified)	22.3%	16.4µM*	-20.1%	-0.3%	0.2%
CC1=CC2C(C(O)CC3(C)C2CC(C)C32OCOC23COCO3)C2(C)C/C(=C\O)C(=O)C=C12 (stereo unspecified)	.	20.6µM*	?	.	-2.6%
O=C(NCc1ccccc1Cl)c1ccc2c(c1)ncn2-c1cccc(F)c1	-17.3%	.	2.8%	.	3.9%
CCS(=O)(=O)c1c(Nc2ccc(F)c(Cl)c2)sc(C(=O)c2ccccc2)c1N	3.1%	20.6µM*	?	.	10.1%
O=C(COC(=O)c1ccccc1C(=O)c1ccc(Cl)c([N+](=O)[O-])c1)NC1CCCCCC1	8.9%	20.6µM*	?	0.1%	-2.4%
CC1(C)Cc2c(sc3[nH]c(=S)n(Cc4ccccc4)c(=O)c23)CO1	-7.1%	16.4µM*	?	?	0.0%
CC1CCCCC1NC(=O)C1CCN(c2c3c(nc4ncnn24)CCC3)CC1 (stereo unspecified)	7.3%	-13.0%	-6.9%	-0.1%	0.2%
O=C(c1ccc2c(=O)n(-c3ccccc3)c(=O)[nH]c2c1)N1CCN(Cc2cccs2)CC1	.	3.3%	6.8%	.	.
Cc1cccc(C(=O)Nc2ccnc(-c3cccnc3)n2)c1	-0.3%	?	-2.2%	-0.4%	0.1%
SMILES	miR-21 reporter	Nrf2 block	A549 tox	B2AR arrestin	Nrf2 activator
CNc1ccccc1C(C)(C)c1cc(-c2cccc(Br)c2)no1	13.4%	?	-22.3%	0.0%	5.1%
COc1ccc(-c2csc(NC(=O)CSCc3c(C)noc3C)n2)c(OC)c1	.	16.4µM*	-14.7%	0.5%	5.7%
COc1cc(-c2cc3n(C)c(C)c(CCC(=O)NC4CCC(C)CC4)c(=O)n3n2)cc(OC)c1OC (stereo unspecified)	1.3%	.	-4.1%	.	5.9%
Oc1ccc(Br)cc1C1C=C(c2ccc3c(c2)OCO3)NC(c2c(F)cccc2Cl)N1 (stereo unspecified)	.	-3.0%	-3.3%	.	.
CCN(CC)C(=O)c1c(NC(=O)c2ccccc2)sc(C)c1C	-3.8%	3.5%	-4.1%	-0.2%	2.6%
COc1cccc(C2=Nn3c(nnc3-c3ccccc3C)SC2)c1	.	?	-15.6%	.	.
CC(=O)N1CCN(C(=O)CN2C(=O)NC(C)(c3ccc4ccccc4c3)C2=O)CC1 (stereo unspecified)	.	-10.4%	6.3%	-0.1%	-0.1%
CCOC(=O)c1cccc(NC(=O)c2cc3c(=O)n(C)c4ccccc4c3n2C)c1	-2.2%	?	4.0%	.	-0.6%
COCCN(C(=O)COC(=O)/C=C/c1nc2ccccc2s1)c1c(N)n(Cc2ccccc2)c(=O)[nH]c1=O	.	?	4.1%	-0.3%	?
Cc1cc(/C=C2/C(=N)N3C(=NC2=O)SN=C3S(C)(=O)=O)c(C)n1-c1ccc(F)cc1	-31.3%	18.0%	?	-0.2%	-0.3%
Cn1c(-c2ccccc2)cccc1=O	-4.7%	.	-1.5%	0.1%	0.5%
Cc1noc(C)c1-c1ccc2ncnc(NC(C)c3ccccc3)c2c1 (stereo unspecified)	.	23.1µM*	6.3%	.	.
CCN(CC)c1ccc(S(=O)(=O)N2CCOCC2)cc1NC(=O)CNCc1cccc(Cl)c1	.	25.9µM*	?	.	-0.5%
O=C(Nc1ccc2oc(-c3ccncc3)nc2c1)c1ccc(F)cc1	-6.7%	?	0.1%	0.0%	-0.9%
CCCOC(=O)C(C)n1nnc2sc(-c3ccccc3)cc2c1=O (stereo unspecified)	1.4%	20.6µM*	-1.5%	.	13.2%
Cc1cc(N2CCCCC2)nc2ccc(NC(=O)c3ccc(Br)o3)cc12	5.7%	20.6µM*	?	-0.9%	-0.1%
O=c1oc2ccccc2nc1/C=C(O)/C=C/c1ccc(F)cc1	-28.4%	10.8%	-7.1%	-0.7%	17.8µM*
O=C1CN=C(Nc2cccc(C(F)(F)F)c2)N1C1CCCC1	-9.1%	14.6µM*	-26.6%	-2.3%	-0.7%
Cc1onc(-c2c(F)cccc2Cl)c1C(=O)Nc1nccs1	6.9%	-12.9%	0.5%	0.1%	-0.3%
Cc1nn(-c2ccccc2)c(Cl)c1/C=N/NC(=O)c1cccc(S(=O)(=O)N2CCCC2)c1	-1.2%	-25.3%	10.5%	-1.0%	0.3%
C=C(C)CN=c1scc(C)n1/N=C/c1ccco1	-22.3%	2.1%	-8.1%	-0.2%	12.6µM*
O=C(NC1CC1)c1cc(-c2ccco2)nc2ccccc12	0.6%	-8.1%	0.9%	-1.1%	12.6µM*
COc1ccc(NC(=O)c2ccco2)cc1NC(=O)C(C)(C)Oc1ccc(Cl)cc1	3.0%	20.6µM*	-23.2%	.	9.6%
CNc1ccccc1C(C)(C)c1cc(-c2ccc(F)cc2)no1	?	8.2µM*	-14.6%	-0.6%	-0.7%[9.22 µM]
CC(/C=N/NC(=O)CSc1nc(C)cc(C)n1)=C\c1ccccc1	-2.1%	-28.4%	1.4%	-0.1%	0.7%
